According to PubChem BioAssay AID1159580 (chemical genetic matrix, 2015):
The whole screen tested about 5,500 compounds, of which about 2,000 (36%) were called active. Roughly 18% stayed inconclusive and do not appear here. No stated cut-off is given here; in the data, active means normalized growth mostly below about 0.91 (no sharp cut-off); inconclusive means no clear call, values can overlap the other calls; inactive means mostly above about 0.92. The list shows a part of the results.

Assay: chemical genetic growth profiling, strain panel (AID 1159580);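 further: tested at 20 µM; growth read once vehicle control cultures reached saturation at 30 °C; 1 = growth at the plate median or of vehicle wells; lower values mean less growth of the strain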
Details: S. cerevisiae deletion strains, growth OD

Measured: normalized growth

CC1=CC(=O)C2C(C)(C)CCC[C@]2(C)[C@@]1(O)CCc1ccoc1 (stereo partly specified)
inactive: locus YJL187C, strain SWE1, hits give low values 0.992 | locus YJR043C, strain POL32, hits give low values 1.08 | locus YJR066W, strain TOR1, hits give low values 0.973 | locus YJR075W, strain HOC1, hits give low values 0.994 | locus YKL009W, strain mrt4, hits give low values 0.981 | locus YKL068W, hits give low values 0.968 | locus YKL085W, strain MDH1 (second series), hits give low values 0.974 | locus YKL085W, strain MDH1, hits give low values 0.974 | locus YKL160W, strain elf1, hits give low values 0.975 | locus YKL190W, strain CNB1, hits give low values 0.986 | locus YKR001C, strain vps1, hits give low values 1.04 | locus YKR026C, strain gcn3, hits give low values 1 | locus YKR091W, strain srl3, hits give low values 0.991 | locus YLL001W, strain dnm1, hits give low values 0.964 | locus YLL026W, hits give low values 0.994 | locus YLL041C, strain sdh2, hits give low values 0.999 | locus YLR027C, strain aat2, hits give low values 0.984 | locus YLR039C, strain RIC1, hits give low values 1 | locus YLR058C, strain SHM2, hits give low values 1.02 | locus YLR102C, strain apc9, hits give low values 0.979 | locus YLR113W, strain HOG1, hits give low values 1.02 | locus YLR221C, strain rsa3, hits give low values 1.02 | locus YLR258W, strain gsy2, hits give low values 0.996 | locus YLR268W, strain sec22, hits give low values 1 | locus YLR320W, strain mms22, hits give low values 1 | locus YLR342W, strain FKS1, hits give low values 0.99 | locus YLR357W, strain rsc2, hits give low values 1.04 | locus YLR370C, strain arc18, hits give low values 0.996 | locus YLR371W, strain rom2, hits give low values 0.983 | locus YLR384C, strain iki3, hits give low values 0.982 | locus YLR418C, strain cdc73, hits give low values 0.995 | locus YML016C, strain PPZ1, hits give low values 0.998 | locus YML032C, strain rad52, hits give low values 0.983 | locus YML120C, strain ndi1, hits give low values 0.954 | locus YML124C, strain tub3, hits give low values 0.993 | locus YMR058W, strain fet3, hits give low values 1 | locus YMR078C, strain ctf18, hits give low values 0.974 | locus YMR125W, strain sto1, hits give low values 0.959 | locus YMR129W, hits give low values 0.981 | locus YMR205C, strain PFK2, hits give low values 0.922 | locus YMR223W, strain ubp8, hits give low values 0.972 | locus YMR231W, strain pep5, hits give low values 0.998 | locus YMR307W, strain GAS1, hits give low values 1.13 | locus YNL067W, strain RPL9B, hits give low values 1 | locus YNL183C, strain NPR1, hits give low values 0.975 | locus YNL209W, strain ssb2, hits give low values 0.987 | locus YNL233W, strain BNI4, hits give low values 1.03 | locus YNL248C, strain rpa49, hits give low values 0.998 | locus YNL250W, strain rad50, hits give low values 0.927 | locus YNL271C, strain bni1, hits give low values 0.955 | locus YNL298W, strain CLA4, hits give low values 0.996 | locus YNL307C, strain MCK1, hits give low values 0.986 | locus YNL322C, strain KRE1 (second series), hits give low values 0.998 | locus YNR049C, strain mso1, hits give low values 1 | locus YNR052C, strain pop2, hits give low values 0.979 | locus YOL006C, strain TOP1, hits give low values 1.15 | locus YOL012C, strain htz1 1.06 | locus YOL147C, strain pex11, hits give low values 0.976 | locus YOR001W, strain rrp6, hits give low values 1.06 | locus YOR061W, strain CKA2, hits give low values 0.993 | locus YOR069W, strain VPS5, hits give low values 0.99 | locus YOR070C, strain gyp1, hits give low values 0.99 | locus YOR080W, strain dia2, hits give low values 1 | locus YOR083W, strain WHI5, hits give low values 1.01 | locus YOR106W, strain vam3, hits give low values 1 | locus YOR136W, strain idh2, hits give low values 0.986 | locus YOR144C, strain elg1, hits give low values 0.986 | locus YOR184W, strain ser1, hits give low values 1.01 | locus YOR231W, strain MKK1, hits give low values 1.03 | locus YOR265W, strain rbl2, hits give low values 1.02 | locus YOR270C, strain vph1, hits give low values 0.862 | locus YOR290C, strain snf2, hits give low values 0.959 | locus YOR316C, strain cot1, hits give low values 0.993 | locus YPL051W, strain arl3, hits give low values 0.959 | locus YPL078C, strain atp4, hits give low values 0.966 | locus YPL106C, strain sse1, hits give low values 1.02 | locus YPL240C, strain hsp82, hits give low values 1 | locus YPL241C, strain CIN2, hits give low values 0.985 | locus YPL256C, strain CLN2, hits give low values 1.01 | locus YPR119W, strain clb2, hits give low values 0.969 | locus YPR141C, strain kar3, hits give low values 0.962 | locus YPR163C, strain tif3, hits give low values 0.977 | locus YPR167C, strain met16, hits give low values 0.972 | strain wtn01, hits give low values 1.01
active: locus YLR262C, strain YPT6 (second series), hits give low values 0.835 | locus YNL071W, strain lat1, hits give low values 0.902
